# Source: PubChem BioAssay AID504423 (Broad Institute, 2011)
# In all, about 340,000 compounds went through this assay and about 260 (0.076%) were called active. Only a selection was taken, and actives are over-represented in it overall. Values without a mark were called inactive.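 Rule for the calls: active = highest replicate inhibition at or above 60% at 9 µM, even if other replicates fall short; inactive = all replicates below 60% inhibition.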
# Test system: Kaposi's sarcoma herpesvirus LANA C-terminal domain (residues 932-1162) DNA binding
# Assay: blockers of LANA C-terminal domain DNA interaction – biochemical, fluorescence polarization, FAM-LBS DNA, MBP-C-LANA, single point, primary screen (AID 504423);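 note: 0% = neutral control wells and 100% = 4 µM acridine orange control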
# Conditions: at 9 µM, hits give high values
row,SMILES,inhibition
1,Cc1ccccc1CN1C[C@@H]2C[C@@H](c3cn(C)nc3-c3ccccc3)N3CCC[C@@]23C1=O,-1.95%
2,COc1ccc(C(=O)Nc2ccc(C(=O)NCC3CCCO3)cc2)c(OC)c1OC (stereo unspecified),2.3%
3,CC(=O)c1ccc(N2C(=NC(=O)C(C)C)SC3CS(=O)(=O)CC32)cc1 (stereo unspecified),-0.954%
4,CC(C)n1c(=S)[nH]c2cc(C(F)(F)F)ccc21,-0.144%
5,COC(=O)Cc1c(-c2[nH]c3ccccc3c2CC(=O)OC)[nH]c2ccccc12,1.73%
6,COCCNC(=O)C1CCN(S(=O)(=O)c2ccc3c(c2)OCCO3)CC1,-0.000473%
7,Cc1cc(C)c(CN2CCN(C(=O)Cn3ccc(NC(=O)OCc4ccccc4)nc3=O)CC2)c(C)c1,1.66%
8,CCCn1nc(C(=O)OCc2nc(N)nc(Nc3ccccc3C)n2)c2ccccc2c1=O,-0.106%
9,Cc1cccn2c(CNCC(C)Oc3cccnc3)c(C(=O)N3CCOCC3)nc12 (stereo unspecified),-1.19%
10,O=C(C1CCN(S(=O)(=O)c2ccc(Br)s2)CC1)N1CCN(C2CCCCC2)CC1,-0.326%
11,CC(OC(=O)/C=C/c1ccccc1)C(=O)Nc1ccc(C(N)=O)cc1 (stereo unspecified),2.44%
12,CCCN(CC(=O)NC(=O)NC1CCCCC1)CC(=O)Nc1cc(Cl)ccc1Cl,-0.226%
13,CS(=O)(=O)N1CCC(C(=O)N2CCN(c3ccccc3)CC2)CC1,-0.437%
14,O=C1Nc2cc(C(=O)N3CCC(N4CCCCC4)CC3)ccc2S/C1=C\c1ccccc1,-4.28%
15,Cc1cc(/C=N/NC(N)=O)c(C)n1C1CCCCC1,-1.79%
16,N=C1c2ccccc2-c2ccccc21,1.95%
17,COc1ccc(CNCCCO)cc1OC,0.662%
18,O=C1COc2c1ccc(O)c2O,105% (active)
19,COC(=O)c1c(C)oc(C)c1S(=O)(=O)Nc1ccc(C(C)C)cc1,-0.597%
20,Cc1nc(NC(=O)CCC(=O)O)sc1C(=O)N(C)C,-0.461%
21,CC(=O)Nc1ccc(S(=O)(=O)N(C)CC(=O)NCCC2=CCCCC2)cc1,0.609%
